Screens: PubChem BioAssay, National Center for Advancing Translational Sciences (NCATS)
This is a sample that favours compounds with a hit; in the whole collection about 7% have one here.
IL1B secr inh: blocks inflammasome-driven IL-1 beta release. actives 4.7% (n = 360,000). activity change, % at 57.5 µM. THP-1 LPS/ATP IL-1B secretion, AlphaLISA, 16 h; stronger effect = lower value. AID 743279; in the data active = activity change below about -50%; inconclusive = mostly about -30% to -49%; also: % is scaled to controls: 0 for no effect and ±100 for the full control effect
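Secreted IL-1B measured by AlphaLISA bead assay after 16 h compound exposure of THP-1 cells; compounds (final up to 57.5 uM) added 1 h before LPS (250 ng/mL) and ATP (1.25 mM) stimulation; lower signal means less secretion.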
ATXN2 expr inh: ATXN2 expression inhibition. actives 0.72% (n = 360,000). Potency, µM (series often up to 57 µM), without a hit: top-dose activity change, negative = inhibition, hits mostly inhibitors. AID 1745845. HEK-293 ATXN2-luciferase reporter, luminescence, 24 h; also: potency is read from the fitted curve at half-maximal effect; % is scaled to controls: 0 for no effect and ±100 for the full control effect; nearly all actives have a fitted effect of over 55% in size
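ATXN2-luciferase reporter cells (luciferase flanked by upstream and downstream ATXN2 gene portions) were treated 24 h at 37 °C with compounds at up to 57 uM. SteadyGlo luminescence gave expression; GF-AFC fluorescence gave viability.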
D3 antag: antagonists of human D3 dopamine receptor. D3R cells, DiscoveRx beta-arrestin luminescence, antagonist mode; stronger effect = lower value. max response, negative = inhibition, %. actives 2.5% (n = 360,000); in the data active = max response below about -50%; inconclusive = no clear call, values can overlap the other calls; also: % is scaled to controls: 0 for no effect and ±100 for the full control effect
Target sequence (P35462 whole entry, looked up): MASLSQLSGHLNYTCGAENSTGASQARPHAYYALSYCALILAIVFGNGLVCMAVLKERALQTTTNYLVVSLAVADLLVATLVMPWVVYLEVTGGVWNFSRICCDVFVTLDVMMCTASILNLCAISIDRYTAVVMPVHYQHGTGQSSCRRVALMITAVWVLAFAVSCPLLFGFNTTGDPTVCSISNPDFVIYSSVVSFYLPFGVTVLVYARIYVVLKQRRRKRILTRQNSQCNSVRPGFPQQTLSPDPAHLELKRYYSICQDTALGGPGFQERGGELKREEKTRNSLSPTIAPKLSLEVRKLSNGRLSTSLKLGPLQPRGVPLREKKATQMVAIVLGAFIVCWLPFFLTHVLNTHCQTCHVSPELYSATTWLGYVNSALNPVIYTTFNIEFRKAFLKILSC
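Cells plated overnight at 1500 cells/well, then exposed to library compounds with dopamine controls for 90 minutes at 37 degrees C. DiscoveRx reagent added for 30–60 minutes at room temperature; luminescence read, quantitative HTS format.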
S2 tox: reduces viability in counter-screen for ATXN expression inhibitors; S2 cells (HEK-293 line with an ATXN2-luciferase reporter) viability, CellTiter-Fluor protease fluorescence, 24 h; Potency, µM (doses to about 56.7 µM), hits mostly cytotoxic; actives 0.49% (n = 400,000); AID 651635; also: potency is read from the fitted curve at half-maximal effect; nearly all actives have a fitted effect of over 40% in size
D3 ag: D3 dopamine receptor (human) agonism; D3R DiscoveRx beta-arrestin cells, luminescence, 90 min; actives 0.58% (n = 410,000); P35462; max activation, %; in the data active = max activation above about 30%; also: 0% is about no effect
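Agonist-mode cell screen: cells plated at 1500/well and incubated overnight at 37 °C, then exposed to library compounds for 90 min at 37 °C. Detection reagent was added for 30–60 min at room temperature, and luminescence was read.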
Integrin act MD: activates integrin-mediated alleviation for muscular dystrophy. alpha7betagal myoblasts, beta-gal FDG fluorescence, 48 h. Potency, µM (doses to about 38.3 µM), for inactives: top-dose activation, most hits filed as activators. actives 0.064% (n = 350,000). AID 624291;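 also: potency is read from the fitted curve at half-maximal effect; 100% = response of the positive control SU9516; nearly all actives have a fitted effect of over 60% in size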
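alpha7betagal+/- myoblasts (passage 13, 250/well) treated 48 h at 37C with compounds at 1:260 dilution of DMSO stock. Lysed, then beta-galactosidase activity read as FDG fluorescence (ex 480/em 540) after 30 min, with pre-read for autofluorescence.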
* marks the source's active call; other numbers are inactive results; i = inactive; ? = inconclusive; / = no result given; [ ] = another dose, or the depositor's remark. Unless noted, calls follow the shape of the dose curve; as a rule, active = well fitted curve in the direction sought with a large enough effect; inconclusive = small, poorly fitted or top-dose-only effect, or another doubt; inactive = no such curve, though single readings can be large; an effect the other way counts as inactive or inconclusive.

SMILES | IL1B secr inh | ATXN2 expr inh | D3 antag | S2 tox | D3 ag | Integrin act MD
C#CCn1cnc2c(oc3ccccc32)c1=O | -4 | / | -29 | i | -5 | -7%
OCC1(Cc2ccccc2)CCN(Cc2cnn(-c3ccccc3F)c2)CC1 | ? | 6% | ? | i | -14 | 6%
O=C(Oc1cccc2cccnc12)c1cccc([N+](=O)[O-])c1 | -99* | 5% | ? | i | -21 | ?
O=C(Nc1ccccc1C(=O)OCC(=O)c1c[nH]c2ccccc12)c1ccco1 | -2 | 11% | 19 | i | 35* | -4%
O=C(CN(Cc1ccco1)S(=O)(=O)c1ccccc1)N/N=C/c1cccc(O)c1 | -7 | -3% | 10 | i | 1 | 21%
Cc1ccccc1CN(C)CC(=O)Nc1c(C)cccc1C(C)C | -86* | -19% | 20 | i | -10 | 25%
CC1CCCN(CCCOc2ccc(Cl)cc2Br)C1 (stereo not given) | -3 | 19% | -68* | i | -9 | -33%
COc1ccc(Br)cc1/C=N/N1CCN(Cc2ccccc2)CC1 | -1 | 1% | 3 | i | -18 | 32%
c1ccc(Nc2ccccn2)cc1 | -16 | 11% | -10 | i | 2 | 3%
CCOC(=O)C1(Cc2ccccc2)CCN(Cc2cccc(OC)c2O)CC1 | -50* | -16% | 0 | i | -6 | -12%
COc1ccc(COc2ncnc3ccc(Br)cc23)cc1F | -65* | -8% | -11 | / | -9 | ?
CC(C)N(C(=O)[C@H]1C[C@H](CC(=O)NCCCN(C)C)C(=O)N2CCc3c([nH]c4ccc(Cl)cc34)[C@]12C)C(C)C | -25 | -18% | -3 | ? | -41 | -44%
COC(=O)c1ccc(C(=O)OC)c(NC(=O)CSc2cccc[n+]2[O-])c1 | 90 | 1µM* | ? | 1.3µM* | -11 | ?
COc1ccc(N/C=C(/C(C)=O)c2ccccc2)cc1 | -84* | -10% | -26 | i | 0 | 35%
CN(CC(=O)Nc1cccc(F)c1)C(=O)c1cc(-c2ccccc2)nc2ccccc12 | -24 | -13% | 4 | ? | 5 | -28%
CCc1ccccc1NC(=O)Cn1c(=O)n(Cc2ccccc2)c(=O)c2c(C)c(C(=O)N(C)C)sc21 | / | 0% | / | ? | 9 | /
CCNC(=S)N1CCN(c2ccccn2)CC1 | -13 | 5% | -13 | i | -7 | 0%
Cc1nnc(SCC(=O)c2cc(C)n(-c3ccc4c(c3)OCO4)c2C)s1 | -77* | 59% | 14 | i | 6 | 0%
Cn1cc(CN2CCCC(C(=O)Nc3cccc(-n4cccn4)c3)C2)cn1 (stereo not given) | 3 | 4% | 2 | i | -8 | 40%
CN(N=Cc1ccc([N+](=O)[O-])cc1)c1ccccn1 | -58* | / | -2 | i | 2 | 25%
Cc1ccc(/C=C/S(=O)(=O)NCC(=O)OCC(=O)Nc2ccc(C(N)=O)cc2)cc1 | 2 | 9% | 16 | i | 1 | 3%
C/C=C(\C)CN1CCN(c2cc(C)ccc2C)CC1 | 21 | -3% | -86* | i | -38 | 17%
Cc1cccc2c1NC(=O)C2=O | 4 | -23% | -13 | i | -21 | 4%
Clc1ccc(/C=C/c2nc3ccccc3[nH]2)c(Cl)c1 | ? | ? | 4 | i | 1 | 1%
COc1ccc(C(CNC(=O)CCNS(=O)(=O)c2ccccc2C(F)(F)F)N2CCOCC2)cc1 (stereo not given) | -12 | -6% | -1 | i | -12 | 8%
SMILES | IL1B secr inh | ATXN2 expr inh | D3 antag | S2 tox | D3 ag | Integrin act MD
c1csc(-c2cn3ccc4ccccc4c3n2)c1 | -62* | 77% | -28 | i | -5 | 0%
CCc1nnc(NC(=O)c2nc(S(=O)(=O)Cc3ccccc3)ncc2Cl)s1 | -100* | ? | 0 | ? | -9 | -75%
CC(C)(C)C(=O)CN1CCN(S(=O)(=O)c2ccc(F)cc2)CC1 | 21 | 2% | ? | ? | 1 | 4%
Cc1ccc(/C=C/C(=O)O)cc1S(=O)(=O)NCc1ccco1 | 5 | 2% | 10 | i | 41* | 24%
N#Cc1cc(C(=O)c2cc(Br)ccc2O)cn(C2CC2)c1=O | 0 | -11% | -24 | ? | -3 | -22%
Cc1ccc(NC(=S)NCCN(C2CCCCC2)C2CCCC2)cc1C | -67* | ? | ? | ? | -25 | -68%
CCC(C)[C@H](NC(=O)Nc1ccc(Oc2ccccc2)cc1)C(=O)O (stereo not given in full) | 33 | 2% | 0 | i | 0 | -16%
NCCCn1c(C(=O)c2cc(Cl)c(N)c(Cl)c2)c2ccc([N+](=O)[O-])cc2[n+]1[O-] | 0 | ? | -6 | 10µM* | -21 | -25%
COc1cc2c(Oc3ccc4[nH]c(C)cc4c3F)ncnc2cc1OCCCN1CCCC1 | / | 34µM* | / | / | / | /
COc1ccc(-c2nc3ccc(C)cn3c2Cc2ccccc2)cc1OC | ? | ? | 4 | 28µM* | 1 | /
CSCC[C@H](NC(=O)c1cccs1)C(=O)N1CCC2(CC1)NCCc1[nH]cnc12 | -85* | 1% | 7 | i | 2 | ?
CCCCN(C)c1nc(-c2ccco2)c2c(c1C#N)CC(C)(C)OC2 | -67* | 22µM* | -13 | i | -9 | -11%
